According to the supplement of paper PMC10849652:
About 8,800 targets were measured; listed, in parts, are those with a hit and a random draw of the rest. About 0.5% of all pairs of compound and target were hits.

Legend:
Experiment in all cases: log2 fold change, soluble protein after heating vs DMSO (PISA); higher = thermal stabilisation; K562 lysate, 10 uM; active = over 0.2 and 3.5 SD of the protein, either way, in both replicates (recomputed)
vemurafenib = compound: CCCS(=O)(=O)Nc1ccc(F)c(C(=O)c2c[nH]c3ncc(-c4ccc(Cl)cc4)cc23)c1F [vemurafenib]
Procedure, shortened: (§1)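 Quantification was by TMTpro 16plex LC-MS/MS with equalised channel sums, applied to the supernatant after 21,000xg for 90 min. Samples were crude K562 extract at 1 mg/mL protein in PBS pH 7.4 with 1 mM MgCl2, treated with 10 μM compound for 30 min, heated for 3 min across 48°C-58°C, pooled and brought to 0.5% NP-40 at 4°C. Values are log-two fold changes in thermal stability relative to solvent controls, from duplicates.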

[1] = compound: CCCS(=O)(=O)Nc1ccc(F)c(C(=O)c2c[nH]c3ncc(Cl)cc23)c1F
Procedure, shortened: as §1

barasertib = compound: CCN(CCCOc1ccc2c(Nc3cc(CC(=O)Nc4cccc(F)c4)[nH]n3)ncnc2c1)CCOP(=O)(O)O [barasertib]
Procedure, shortened: as §1

[2] = compound: CC[C@@H]1C(=O)N(C)c2cnc(Nc3ccc(C(=O)NC4CCN(C)CC4)cc3OC)nc2N1C1CCCC1
Procedure, shortened: as §1

volasertib = compound: CC[C@@H]1C(=O)N(C)c2cnc(Nc3ccc(C(=O)N[C@H]4CC[C@H](N5CCN(CC6CC6)CC5)CC4)cc3OC)nc2N1C(C)C [volasertib]
Procedure, shortened: as §1

[3] = compound: CCn1c(C(=O)N(C2CC2)C2CC2)cc2c3c(ncn3C)c(Nc3cc(C)n(C)n3)nc21
Procedure, shortened: as §1

[4] = compound: CCn1cc(-c2ccnc3[nH]c(-c4cccc(CN(C)C)c4)cc23)c(-c2ccc(NC(=O)N(C)C)cc2)n1
Procedure, shortened: as §1

[5] = compound: CN1CCC(CNc2ccc3ncc(-c4cccc(OC(F)(F)F)c4)n3n2)CC1
Procedure, shortened: as §1

saracatinib = compound: CN1CCN(CCOc2cc(OC3CCOCC3)c3c(Nc4c(Cl)ccc5c4OCO5)ncnc3c2)CC1 [saracatinib]
Procedure, shortened: as §1

sotrastaurin = compound: CN1CCN(c2nc(C3=C(c4c[nH]c5ccccc45)C(=O)NC3=O)c3ccccc3n2)CC1 [sotrastaurin]
Procedure, shortened: as §1

alvocidib = compound: CN1CC[C@H](c2c(O)cc(O)c3c(=O)cc(-c4ccccc4Cl)oc23)[C@H](O)C1 [alvocidib]
Procedure, shortened: as §1

Tubastatin A = compound: CN1CCc2c(c3ccccc3n2Cc2ccc(C(=O)NO)cc2)C1 [Tubastatin A]
Procedure, shortened: as §1

[6] = compound: CNC(=O)C1=CC=CC=C1NC2=NC(=NC=C2Cl)NC3=C(C=C(C=C3)N4CCOCC4)OC
Procedure, shortened: as §1

defactinib = compound: CNC(=O)c1ccc(Nc2ncc(C(F)(F)F)c(NCc3nccnc3N(C)S(C)(=O)=O)n2)cc1 [defactinib]
Procedure, shortened: as §1

[7] = compound: CNc1nc(-c2ccc3c(N)n[nH]c3c2)cc(N2C[C@@H](C(=O)NC3CCCCC3)CC[C@H]2C)n1
Procedure, shortened: as §1

encorafenib = compound: COC(=O)N[C@@H](C)CNc1nccc(-c2cn(C(C)C)nc2-c2cc(Cl)cc(NS(C)(=O)=O)c2F)n1 [encorafenib]
Procedure, shortened: as §1

[8] = compound: COC(=O)[C@H](CCSC)NC(=O)C1=C(C=C(C=C1)NC[C@H](CS)N)C2=CC=CC=C2
Procedure, shortened: as §1

alisertib = compound: COc1cc(Nc2ncc3c(n2)-c2ccc(Cl)cc2C(c2c(F)cccc2OC)=NC3)ccc1C(=O)O [alisertib]
Procedure, shortened: as §1

[9] = compound: COc1cc2nc(-c3cc(F)ccc3O)nc(N[C@@H]3CNC[C@H]3C(C)(C)O)c2cc1OC
Procedure, shortened: as §1

gefitinib = compound: COc1cc2ncnc(Nc3ccc(F)c(Cl)c3)c2cc1OCCCN1CCOCC1 [gefitinib]
Procedure, shortened: as §1

Measured: log2 fold change

BOLA2 (UniProt Q9H3K6)
UniProt Q9H3K6, sequence (Q9H3K6 whole entry, looked up): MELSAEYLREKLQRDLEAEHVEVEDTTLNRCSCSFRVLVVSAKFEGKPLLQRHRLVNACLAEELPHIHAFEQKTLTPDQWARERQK
inactive: vemurafenib -0.086 | [1] -0.043 | barasertib 0.129 | [2] -0.068 | volasertib 0.004 | [3] 0.067 | [5] -0.04 | saracatinib -0.033 | sotrastaurin -0.038 | alvocidib 0.02 | Tubastatin A 0.015 | [6] -0.065 | defactinib 0.023 | [7] -0.052 | encorafenib 0.036 | [8] -0.057 | alisertib -0.006 | [9] 0.009 | gefitinib -0.03
active: [4] 0.604

CASP9 (UniProt P55211)
UniProt P55211, sequence (P55211 whole entry, looked up): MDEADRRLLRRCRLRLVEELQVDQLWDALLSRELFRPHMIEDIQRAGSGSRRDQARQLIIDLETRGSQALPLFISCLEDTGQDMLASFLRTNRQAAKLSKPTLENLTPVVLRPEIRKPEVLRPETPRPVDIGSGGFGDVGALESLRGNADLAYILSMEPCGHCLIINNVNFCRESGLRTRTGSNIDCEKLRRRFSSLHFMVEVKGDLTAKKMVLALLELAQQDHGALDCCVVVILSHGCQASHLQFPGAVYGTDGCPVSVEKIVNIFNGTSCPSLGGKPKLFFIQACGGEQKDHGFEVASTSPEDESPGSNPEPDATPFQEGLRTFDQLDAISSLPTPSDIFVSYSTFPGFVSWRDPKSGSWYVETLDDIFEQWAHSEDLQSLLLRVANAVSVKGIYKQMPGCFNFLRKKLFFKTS
inactive: vemurafenib -0.017 | [1] 0.001 | barasertib -0.002 | [2] 0.025 | volasertib 0.029 | [3] -0.061 | [4] -0.013 | [5] 0.005 | saracatinib 0.003 | sotrastaurin 0.045 | alvocidib -0.01 | Tubastatin A -0.043 | [6] -0.021 | defactinib 0.039 | [7] -0.014 | encorafenib 0.023 | [8] -0.077 | alisertib 0.014 | [9] 0.017 | gefitinib 0.052

C18orf25 (UniProt Q96B23)
UniProt Q96B23, sequence (Q96B23 whole entry, looked up): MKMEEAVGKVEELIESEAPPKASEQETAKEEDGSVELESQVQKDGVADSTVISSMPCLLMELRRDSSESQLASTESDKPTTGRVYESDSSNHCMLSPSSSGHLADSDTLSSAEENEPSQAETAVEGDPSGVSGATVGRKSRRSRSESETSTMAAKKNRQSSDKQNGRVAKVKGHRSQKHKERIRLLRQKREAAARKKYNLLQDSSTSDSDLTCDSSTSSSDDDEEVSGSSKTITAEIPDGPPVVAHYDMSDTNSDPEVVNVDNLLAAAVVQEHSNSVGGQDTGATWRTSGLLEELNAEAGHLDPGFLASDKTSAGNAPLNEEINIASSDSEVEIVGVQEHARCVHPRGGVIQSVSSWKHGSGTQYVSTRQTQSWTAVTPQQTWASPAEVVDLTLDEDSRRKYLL
inactive: vemurafenib -0.014 | [1] 0.014 | barasertib 0.004 | [2] 0.1 | volasertib -0.013 | [3] -0.059 | [4] -0.035 | [5] 0.015 | saracatinib -0.032 | sotrastaurin 0.009 | alvocidib -0.014 | Tubastatin A 0.123 | [6] 0.034 | defactinib 0.084 | [7] 0.041 | encorafenib -0.005 | [8] -0.067 | alisertib 0.019 | [9] -0.027 | gefitinib 0.029

ATP5PF isoform 2 (UniProt P18859)
UniProt P18859, sequence (P18859 whole entry, looked up): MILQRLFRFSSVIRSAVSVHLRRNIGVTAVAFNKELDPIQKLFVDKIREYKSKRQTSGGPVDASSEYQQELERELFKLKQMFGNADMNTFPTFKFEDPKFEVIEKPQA
active: [4] 0.663
inactive: vemurafenib 0.083 | [1] -0.023 | barasertib 0.064 | [2] 0.076 | volasertib 0.133 | [3] 0.076 | [5] -0.205 | saracatinib -0.024 | sotrastaurin -0.067 | alvocidib 0.203 | Tubastatin A 0.146 | [6] 0.042 | defactinib 0.071 | [7] -0.022 | encorafenib 0.014 | [8] -0.061 | alisertib -0.005 | [9] 0.01 | gefitinib -0.173

CCAR2 (UniProt Q8N163)
UniProt Q8N163, sequence (Q8N163 whole entry, looked up): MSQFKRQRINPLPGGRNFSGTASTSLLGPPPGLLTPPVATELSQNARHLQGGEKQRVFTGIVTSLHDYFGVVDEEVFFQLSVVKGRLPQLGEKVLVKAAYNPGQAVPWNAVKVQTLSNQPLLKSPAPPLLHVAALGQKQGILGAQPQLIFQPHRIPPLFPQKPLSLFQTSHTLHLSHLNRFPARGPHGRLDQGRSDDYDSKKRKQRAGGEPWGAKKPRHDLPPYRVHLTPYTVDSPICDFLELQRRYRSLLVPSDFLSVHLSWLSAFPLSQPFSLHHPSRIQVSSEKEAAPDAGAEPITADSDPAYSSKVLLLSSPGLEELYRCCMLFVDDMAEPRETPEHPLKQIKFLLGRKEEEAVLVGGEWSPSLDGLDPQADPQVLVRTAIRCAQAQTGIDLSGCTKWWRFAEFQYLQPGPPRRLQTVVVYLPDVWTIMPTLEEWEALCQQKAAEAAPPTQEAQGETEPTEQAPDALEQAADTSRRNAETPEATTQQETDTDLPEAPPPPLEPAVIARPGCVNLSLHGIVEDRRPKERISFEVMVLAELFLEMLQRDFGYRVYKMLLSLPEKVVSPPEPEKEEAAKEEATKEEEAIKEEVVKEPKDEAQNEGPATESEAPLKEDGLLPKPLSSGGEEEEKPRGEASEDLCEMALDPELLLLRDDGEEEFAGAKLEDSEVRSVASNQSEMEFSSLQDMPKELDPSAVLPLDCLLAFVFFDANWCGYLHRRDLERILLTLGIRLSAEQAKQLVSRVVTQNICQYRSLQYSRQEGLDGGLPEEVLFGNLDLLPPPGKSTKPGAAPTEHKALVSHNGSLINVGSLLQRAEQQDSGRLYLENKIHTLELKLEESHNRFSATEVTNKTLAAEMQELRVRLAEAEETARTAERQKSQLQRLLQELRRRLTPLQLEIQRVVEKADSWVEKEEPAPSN
inactive: vemurafenib -0.007 | [1] -0.004 | barasertib -0.047 | [2] -0.01 | volasertib -0.031 | [3] 0.01 | [4] -0.057 | [5] 0.032 | saracatinib -0.002 | sotrastaurin 0.007 | alvocidib -0.052 | Tubastatin A -0.096 | [6] 0.001 | defactinib 0.018 | [7] -0.02 | encorafenib 0.014 | [8] 0.011 | alisertib 0.014 | [9] 0 | gefitinib 0.003

CBX1 (UniProt P83916)
UniProt P83916, sequence (P83916 whole entry, looked up): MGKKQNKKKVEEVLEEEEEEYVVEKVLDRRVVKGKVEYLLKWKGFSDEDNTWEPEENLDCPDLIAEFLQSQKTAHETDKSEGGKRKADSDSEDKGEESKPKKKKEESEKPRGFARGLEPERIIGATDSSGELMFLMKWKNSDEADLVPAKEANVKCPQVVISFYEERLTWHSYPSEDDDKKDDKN
inactive: vemurafenib 0.001 | [1] 0.015 | barasertib -0.075 | [2] 0.028 | volasertib 0.01 | [3] 0.006 | [5] -0.111 | saracatinib -0.003 | sotrastaurin 0.038 | alvocidib 0.078 | Tubastatin A 0.011 | [6] 0.011 | defactinib -0.001 | [7] 0.025 | encorafenib 0.01 | [8] -0.055 | alisertib 0.012 | [9] -0.025 | gefitinib 0.059
active: [4] 0.301

C1orf112 (UniProt Q9NSG2)
UniProt Q9NSG2, sequence (Q9NSG2 whole entry, looked up): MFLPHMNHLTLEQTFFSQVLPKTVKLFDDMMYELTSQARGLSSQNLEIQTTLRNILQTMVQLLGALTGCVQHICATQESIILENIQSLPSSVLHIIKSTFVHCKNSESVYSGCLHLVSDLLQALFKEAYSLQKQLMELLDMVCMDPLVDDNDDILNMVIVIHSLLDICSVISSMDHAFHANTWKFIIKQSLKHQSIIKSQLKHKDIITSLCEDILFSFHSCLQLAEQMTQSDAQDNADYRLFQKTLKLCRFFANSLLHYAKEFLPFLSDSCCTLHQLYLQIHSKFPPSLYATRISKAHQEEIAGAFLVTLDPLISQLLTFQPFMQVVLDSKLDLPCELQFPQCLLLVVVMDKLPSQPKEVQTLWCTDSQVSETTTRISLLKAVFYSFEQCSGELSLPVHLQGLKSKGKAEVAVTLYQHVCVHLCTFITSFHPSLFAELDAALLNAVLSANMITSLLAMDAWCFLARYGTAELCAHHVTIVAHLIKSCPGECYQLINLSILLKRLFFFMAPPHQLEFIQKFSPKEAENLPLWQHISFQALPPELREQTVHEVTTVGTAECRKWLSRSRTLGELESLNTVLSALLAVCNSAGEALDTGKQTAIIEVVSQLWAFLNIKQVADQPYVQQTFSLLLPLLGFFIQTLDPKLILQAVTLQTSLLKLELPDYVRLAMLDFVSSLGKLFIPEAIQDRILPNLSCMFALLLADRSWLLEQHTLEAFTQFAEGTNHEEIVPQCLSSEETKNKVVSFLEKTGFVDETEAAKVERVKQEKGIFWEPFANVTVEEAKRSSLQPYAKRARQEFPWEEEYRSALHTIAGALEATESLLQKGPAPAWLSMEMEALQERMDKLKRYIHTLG
inactive: vemurafenib 0 | [1] 0.006 | barasertib -0.04 | [2] -0.065 | volasertib 0.034 | [3] 0.037 | [4] 0.171 | [5] -0.059 | saracatinib 0.065 | sotrastaurin 0.025 | alvocidib -0.247 | Tubastatin A -0.181 | [6] 0.077 | defactinib 0.038 | [7] -0.082 | encorafenib 0.037 | [8] 0.096 | alisertib -0.032 | [9] -0.046 | gefitinib -0.004

CBR1 (UniProt P16152)
UniProt P16152, sequence (P16152 whole entry, looked up): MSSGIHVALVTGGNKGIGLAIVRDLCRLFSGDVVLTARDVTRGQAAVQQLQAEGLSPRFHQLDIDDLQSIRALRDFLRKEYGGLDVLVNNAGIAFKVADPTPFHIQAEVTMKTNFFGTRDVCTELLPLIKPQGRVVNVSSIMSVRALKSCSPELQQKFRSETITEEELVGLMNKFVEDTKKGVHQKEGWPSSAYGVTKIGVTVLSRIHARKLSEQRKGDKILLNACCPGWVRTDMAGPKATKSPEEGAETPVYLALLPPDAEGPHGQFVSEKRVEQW
inactive: vemurafenib -0.009 | [1] 0.011 | barasertib -0.013 | [2] -0.019 | volasertib 0.004 | [3] 0 | [4] -0.096 | [5] 0.077 | saracatinib 0.037 | sotrastaurin -0.047 | alvocidib -0.013 | Tubastatin A 0.015 | [6] -0.006 | defactinib 0.008 | [7] -0.041 | encorafenib 0 | [8] 0.02 | alisertib -0.024 | [9] 0.023 | gefitinib -0.068

CDK2 (UniProt P24941)
inactive: vemurafenib -0.012 | [1] 0.012 | barasertib -0.01 | [2] -0.059 | volasertib -0.025 | [3] 0.008 | [4] -0.055 | [5] 0.167 | saracatinib -0.017 | sotrastaurin 0.09 | Tubastatin A 0.021 | [6] 0.08 | defactinib 0.196 | [7] 0.048 | encorafenib 0.016 | [8] -0.012 | alisertib -0.01 | [9] 0.072 | gefitinib -0.012
active: alvocidib 0.304

CEP120 (UniProt Q8N960)
inactive: vemurafenib 0.052 | [1] -0.098 | barasertib 0.033 | [2] -0.411 | volasertib 0.029 | [3] -0.134 | [4] -0.233 | [5] 0.119 | saracatinib 0.008 | sotrastaurin 0.034 | alvocidib -0.046 | Tubastatin A 0.098 | [6] -0.096 | defactinib -0.025 | [7] 0.273 | encorafenib 0.065 | [8] -0.117 | alisertib 0.141 | [9] 0.038 | gefitinib 0.119

CASC4 (UniProt Q6P4E1)
UniProt Q6P4E1, sequence (Q6P4E1 whole entry, looked up): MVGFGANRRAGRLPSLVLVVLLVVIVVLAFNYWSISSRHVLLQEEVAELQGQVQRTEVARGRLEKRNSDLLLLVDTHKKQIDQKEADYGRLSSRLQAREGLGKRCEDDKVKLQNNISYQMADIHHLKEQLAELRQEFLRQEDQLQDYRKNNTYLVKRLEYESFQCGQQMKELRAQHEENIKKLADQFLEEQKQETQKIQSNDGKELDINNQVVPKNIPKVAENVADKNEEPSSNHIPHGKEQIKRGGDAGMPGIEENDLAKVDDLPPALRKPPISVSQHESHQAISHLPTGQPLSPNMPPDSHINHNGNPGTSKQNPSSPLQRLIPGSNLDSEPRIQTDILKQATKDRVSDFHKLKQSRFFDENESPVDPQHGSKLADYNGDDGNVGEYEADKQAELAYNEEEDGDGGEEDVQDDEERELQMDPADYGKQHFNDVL
inactive: vemurafenib 0 | [1] 0.02 | barasertib -0.02 | [2] 0.009 | volasertib 0.017 | [3] 0.022 | [4] -0.05 | [5] -0.008 | saracatinib -0.003 | sotrastaurin -0.004 | alvocidib -0.03 | Tubastatin A 0.054 | [6] 0.011 | defactinib -0.064 | [7] -0.044 | encorafenib 0.128 | [8] -0.012 | alisertib 0.035 | [9] -0.004 | gefitinib 0.086

CENPQ (UniProt Q7L2Z9)
inactive: vemurafenib 0.069 | [1] -0.167 | barasertib 0.038 | [2] -0.023 | volasertib -0.115 | [3] -0.084 | [5] 0.095 | saracatinib 0.033 | sotrastaurin 0.023 | alvocidib -0.122 | Tubastatin A -0.016 | [6] 0.032 | defactinib -0.085 | [7] 0.055 | encorafenib 0.169 | [8] 0.025 | alisertib 0 | [9] -0.068 | gefitinib 0.091
active: [4] -0.44

CANX isoform 2 (UniProt P27824)
UniProt P27824, sequence (P27824 whole entry, looked up): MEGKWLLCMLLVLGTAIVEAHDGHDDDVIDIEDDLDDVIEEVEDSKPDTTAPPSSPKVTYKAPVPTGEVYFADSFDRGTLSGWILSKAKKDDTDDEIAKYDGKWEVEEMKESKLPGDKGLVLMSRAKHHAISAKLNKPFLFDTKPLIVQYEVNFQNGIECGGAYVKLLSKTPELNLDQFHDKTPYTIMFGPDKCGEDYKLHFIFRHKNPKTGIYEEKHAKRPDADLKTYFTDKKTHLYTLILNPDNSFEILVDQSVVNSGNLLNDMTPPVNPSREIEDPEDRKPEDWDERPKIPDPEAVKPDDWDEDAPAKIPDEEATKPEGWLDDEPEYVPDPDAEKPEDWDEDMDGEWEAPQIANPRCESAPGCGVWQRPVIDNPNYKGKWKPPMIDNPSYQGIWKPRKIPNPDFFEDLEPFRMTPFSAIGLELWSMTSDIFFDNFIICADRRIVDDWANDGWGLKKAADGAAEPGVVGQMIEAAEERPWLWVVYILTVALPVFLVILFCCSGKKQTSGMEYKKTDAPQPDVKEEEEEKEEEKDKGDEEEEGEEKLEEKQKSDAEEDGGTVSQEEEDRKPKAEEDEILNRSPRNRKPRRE
inactive: vemurafenib 0.015 | [1] -0.012 | barasertib -0.015 | [2] 0.061 | volasertib 0.033 | [3] -0.014 | [4] -0.074 | [5] 0.034 | saracatinib 0.001 | sotrastaurin 0.036 | alvocidib -0.024 | Tubastatin A 0.05 | [6] -0.006 | defactinib 0.002 | [7] -0.003 | encorafenib 0.027 | [8] -0.015 | alisertib -0.008 | [9] 0.023 | gefitinib 0.008

C5orf51 (UniProt A6NDU8)
UniProt A6NDU8, sequence (A6NDU8 whole entry, looked up): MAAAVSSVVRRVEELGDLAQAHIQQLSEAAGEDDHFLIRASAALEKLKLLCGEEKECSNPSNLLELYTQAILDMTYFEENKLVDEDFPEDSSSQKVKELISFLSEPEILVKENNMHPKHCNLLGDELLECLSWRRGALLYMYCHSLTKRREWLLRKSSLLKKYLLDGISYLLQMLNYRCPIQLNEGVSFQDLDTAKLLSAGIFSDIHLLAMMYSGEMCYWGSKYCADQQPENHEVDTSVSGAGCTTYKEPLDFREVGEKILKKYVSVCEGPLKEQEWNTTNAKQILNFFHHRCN
inactive: vemurafenib -0.002 | [1] 0.009 | barasertib 0.046 | [2] -0.014 | volasertib -0.029 | [3] 0.053 | [4] 0.036 | [5] -0.137 | saracatinib 0.016 | sotrastaurin 0.036 | alvocidib 0.075 | Tubastatin A -0.123 | [6] -0.01 | defactinib -0.045 | [7] -0.043 | encorafenib -0.006 | [8] 0.144 | alisertib 0.023 | [9] 0.038 | gefitinib 0.056

CDC42EP4 (UniProt Q9H3Q1)
UniProt Q9H3Q1, sequence (Q9H3Q1 whole entry, looked up): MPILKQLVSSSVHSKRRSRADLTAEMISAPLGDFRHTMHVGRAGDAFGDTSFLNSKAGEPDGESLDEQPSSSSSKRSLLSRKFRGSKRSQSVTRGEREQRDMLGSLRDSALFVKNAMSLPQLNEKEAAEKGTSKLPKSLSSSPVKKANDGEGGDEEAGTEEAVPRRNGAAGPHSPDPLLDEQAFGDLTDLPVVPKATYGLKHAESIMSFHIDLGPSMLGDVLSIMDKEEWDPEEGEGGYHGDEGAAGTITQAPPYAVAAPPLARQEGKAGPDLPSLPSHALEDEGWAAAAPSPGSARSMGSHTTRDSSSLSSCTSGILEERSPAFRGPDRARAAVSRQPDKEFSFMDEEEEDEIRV
inactive: vemurafenib 0.01 | [1] -0.01 | barasertib 0.013 | [2] 0.162 | volasertib 0.013 | [3] -0.04 | [4] -0.021 | [5] 0.042 | saracatinib -0.064 | sotrastaurin -0.012 | alvocidib -0.086 | Tubastatin A -0.013 | [6] 0.041 | defactinib 0.033 | [7] 0.113 | encorafenib 0.079 | [8] -0.054 | alisertib -0.085 | [9] -0.017 | gefitinib 0.006

ATG4A (UniProt Q8WYN0)
inactive: vemurafenib -0.045 | [1] 0.033 | barasertib 0.012 | [2] -0.047 | volasertib -0.015 | [3] 0.008 | [4] 0.027 | [5] -0.045 | saracatinib 0.034 | sotrastaurin -0.043 | alvocidib 0 | Tubastatin A -0.104 | [6] 0.042 | defactinib 0.036 | [7] 0.01 | encorafenib 0.037 | [8] -0.087 | alisertib -0.016 | [9] -0.001 | gefitinib 0.052
